Consider six compounds from PubChem BioAssay (Tox21).

The target of assay [1] is Thyrotropin receptor (Homo sapiens) (UniProt P16473). The assay can be described thus: qHTS assay to identify small molecule agonists of the thyroid stimulating hormone receptor (TSHR) signaling pathway (AID 1224843; calls by dose curve; further: nearly all actives have a fitted effect of over 45% in size). The essentials: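 A cell-based cAMP HTRF format was run in TSHR-transfected HEK293 cells, 800 per well. Treatment: 30 min, room temperature. Detection: 1 h with labelled cAMP and anti-cAMP cryptate. Concentration-response over 15 points, three replicates.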
A general note: Quantitative high-throughput screening tests each substance at several concentrations.

Assay [2] can be described thus: qHTS assay to identify small molecule agonists of the hypoxia (HIF-1) signaling pathway - cell viability counter screen (AID 1224844; calls by dose curve; further: nearly all actives have a fitted effect of over 50% in size). The essentials: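 In this counter screen, HRE-bla ME-180 cell viability after 17 hrs of compound exposure at 37C was read by CellTiter-Glo luminescence, multiplexed with the beta-lactamase reporter measurement.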
Assay [3] can be described thus: qHTS assay to identify small molecule agonists of H2AX (AID 1224845; active means well fitted activation curve with a large enough effect in the signal ratio in the repeat runs, not every such curve was filed as active; the % refers to the signal ratio). Summed up:
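Phospho-H2AX Ser139 measured by HTRF (ex 320 nm; em 665 and 620 nm) after 24 hr antibody incubation. Compounds, 15 concentrations, 0.76% DMSO, were applied to CHO-K1 cells for 3hr at 37C before lysis.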

Assay [4] can be described thus: qHTS assay to identify small molecule agonists of the hypoxia (HIF-1) signaling pathway (AID 1224846; active means well fitted activation curve with a large enough effect in the signal ratio in the repeat runs, not every such curve was filed as active; the % refers to the signal ratio). The essentials: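 ME-180 HRE-bla reporter cells; compounds in DMSO, 17 h at 37C; read-out beta-lactamase via CCF4-AM FRET.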
The nature of assay [5]: qHTS assay to identify small molecule agonists of H2AX - cell viability counter screen (AID 1224847; calls by dose curve; further: nearly all actives have a fitted effect of over 30% in size; further: potency means the concentration at half of the fitted maximal effect). The essentials: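 Quantitative HTS viability measurement: CHO-K1 wild-type cells in serum (10% FBS) medium, short 3 hr drug exposure at 37C with 0.76% DMSO, CellTiter-Glo luminescent detection.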
Assay [6] is described as follows: qHTS RealTime-Glo MT Cell Viability Assay in HepG2 cells - 24 hour (AID 1224867). Further: nearly all actives have a fitted effect of over 50% in size. The essentials:
(§1)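 Luminescence read-out: viable HepG2 cells reduce a prosubstrate to a NanoLuc substrate, giving a signal proportional to live cell number. Reads taken at 0, 8, 16, 24, 32 and 40 h of compound exposure at 37 C.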

The nature of assay [7]: qHTS RealTime-Glo MT Cell Viability Assay in HEK293 cells - 32 hour (AID 1224868). Further: top concentration of the series differs between compounds; nearly all actives have a fitted effect of over 50% in size. The essentials: (§2)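 Nonlytic real-time viability readout: viable cells convert prosubstrate to NanoLuc substrate, giving luminescence proportional to live cell number. HEK293, 600 cells/well, compound added after 5 h, continuous culture at 37 C.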
Assay [8] can be described thus: A CellTox Green Cytotoxicity Assay to monitor cytotoxicity in HEK293 cells - 0 hour (AID 1224869). Further: nearly all actives have a fitted effect of over 50% in size. The essentials:
(§3)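 Real-time, in one plate: 600 HEK293 cells/well with dead-cell DNA dye, pinned compound after 5 h, 37 C incubation over 40 h; viable cells give no appreciable fluorescence.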

Assay [9] in a line: qHTS RealTime-Glo MT Cell Viability Assay in HepG2 cells - 40 hour (AID 1224870). Further: nearly all actives have a fitted effect of over 50% in size. Summed up:
(§4)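 Real-time viability: cells seeded at 600 per well together with NanoLuc and cell-permeant prosubstrate, compounds added after 5 h incubation. Luminescence tracked at 0, 8, 16, 24, 32 and 40 h of exposure.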

Assay [10] is described as follows: qHTS RealTime-Glo MT Cell Viability Assay in HEK293 cells - 16 hour (AID 1224872). Summed up:
as §2

Assay [11] is described as follows: qHTS RealTime-Glo MT Cell Viability Assay in HepG2 cells - 8 hour (AID 1224873). Further: nearly all actives have a fitted effect of over 55% in size. The essentials: as §4
Assay [12] in a line: A CellTox Green Cytotoxicity Assay to monitor cytotoxicity in HEK293 cells - 24 hour (AID 1224875). Further: nearly all actives have a fitted effect of over 45% in size. Summed up: as §3
Assay [13] can be described thus: A CellTox Green Cytotoxicity Assay to monitor cytotoxicity in HepG2 cells - 16 hour (AID 1224876). Further: nearly all actives have a fitted effect of over 45% in size. The essentials:
(§5)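 Cytotoxicity was tracked as dead-cell DNA fluorescence in HepG2 cells treated with test compounds at 37 C; each time-point value comes from one kinetic series spanning 0, 8, 16, 24, 32 and 40 h.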

Assay [14] is described as follows: qHTS RealTime-Glo MT Cell Viability Assay in HepG2 cells - 32 hour (AID 1224877). Further: nearly all actives have a fitted effect of over 55% in size. The essentials:
as §1

Assay [15] can be described thus: A CellTox Green Cytotoxicity Assay to monitor cytotoxicity in HepG2 cells - 24 hour (AID 1224878). Further: nearly all actives have a fitted effect of over 45% in size. Summed up:
as §5

The nature of assay [16]: A CellTox Green Cytotoxicity Assay to monitor cytotoxicity in HepG2 cells - 40 hour (AID 1224879). Further: nearly all actives have a fitted effect of over 40% in size. The essentials: as §5
Assay [17] in a line: A CellTox Green Cytotoxicity Assay to monitor cytotoxicity in HEK293 cells - 40 hour (AID 1224871). Further: nearly all actives have a fitted effect of over 45% in size. The essentials:
as §3

The nature of assay [18]: qHTS RealTime-Glo MT Cell Viability Assay in HEK293 cells - 40 hour (AID 1224874). Further: nearly all actives have a fitted effect of over 50% in size. The following applies: RealTime-Glo luminescence; max response: stronger effect = lower value. The essentials:
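Kinetic, non-lysing viability readout. Seed HEK293 (600/well) with reagent, incubate 5 h at 37 C/5% CO2, pin 23 nL compound in DMSO, incubate at 37 C, read luminescence at 0, 8, 16, 24, 32, 40 h.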

Assay [19] is described as follows: qHTS assay to identify small molecule antagonists of the estrogen related receptor (ERR) signaling pathway from Tox21 library (AID 1224848). Further: nearly all actives have a fitted effect of over 50% in size. Summed up:
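ERR cell line, 2,000 cells/well. 6 h settle, then compound (DMSO) added; 18 h at 37 C; ONE-Glo luminescence after 30 min RT.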

Assay [20] in a line: qHTS assay to identify small molecule agonists of the estrogen related receptor (ERR) signaling pathway from Tox21 library (AID 1224849; calls by dose curve; further: nearly all actives have a fitted effect of over 15% in size). The settings on record: ERR reporter cell line, ONE-Glo luciferase, 18 h; at 92.4 µM (top of the series). Summed up: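 Luciferase activity in ERR pathway reporter cells served as the agonist readout; exposure lasted 18 h at 37 C, with ONE-Glo detection after 30 min at room temperature.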

“And” between values parts separate entries of the source, which are not always exact repeats. Identical values can stand only once. Records with an inconclusive call do not appear. Some compounds were tested as several samples or in several runs, with calls that do not always agree. The source made the active and inactive calls. Unless noted, the call rests on the fitted dose curve; in most records, active means well fitted curve in the direction sought with a large enough effect in the repeat runs; inconclusive means weak or mixed curves; inactive means no such curve, though single readings can be large; an effect the other way counts as inactive or inconclusive.
On the % scale 0 is the no-effect control and ±100 the full control effect.

Chain of Thyrotropin receptor (Homo sapiens) (P16473 whole entry, looked up): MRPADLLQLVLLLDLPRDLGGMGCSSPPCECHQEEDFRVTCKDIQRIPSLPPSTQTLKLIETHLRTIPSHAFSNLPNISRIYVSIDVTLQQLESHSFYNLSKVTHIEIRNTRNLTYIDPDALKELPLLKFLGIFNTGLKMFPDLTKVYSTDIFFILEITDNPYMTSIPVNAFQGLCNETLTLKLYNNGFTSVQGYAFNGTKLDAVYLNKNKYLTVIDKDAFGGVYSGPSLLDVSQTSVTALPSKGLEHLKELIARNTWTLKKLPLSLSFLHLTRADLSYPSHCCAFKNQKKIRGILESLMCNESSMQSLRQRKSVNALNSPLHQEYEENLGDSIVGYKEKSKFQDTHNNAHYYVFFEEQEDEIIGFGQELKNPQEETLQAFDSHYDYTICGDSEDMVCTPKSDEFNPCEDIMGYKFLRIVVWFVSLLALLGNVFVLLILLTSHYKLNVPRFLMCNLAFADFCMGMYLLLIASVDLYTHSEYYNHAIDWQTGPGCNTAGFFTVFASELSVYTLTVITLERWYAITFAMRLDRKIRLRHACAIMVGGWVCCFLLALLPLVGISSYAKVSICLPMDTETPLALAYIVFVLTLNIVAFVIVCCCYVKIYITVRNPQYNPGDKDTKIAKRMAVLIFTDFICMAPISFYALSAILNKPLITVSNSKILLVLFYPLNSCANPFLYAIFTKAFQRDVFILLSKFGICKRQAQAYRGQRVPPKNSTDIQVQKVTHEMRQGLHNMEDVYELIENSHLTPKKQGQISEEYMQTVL

With `COc1ccc(C=O)cc1`, the Potency result in [1], in assay [2], in [3], in assay [5], in assay [6] and in [7] was “inactive” throughout. The Potency entry in assay [8], in [9], in [10], in assay [11], in assay [12] and in assay [13] was “inactive” throughout. Besides, the Potency result in assay [14], in [15] and in assay [16] was “inactive” throughout. Further, the result in [4] was inactive.
`Cc1cc(Cl)ccc1OCCCC(=O)O`: the Potency result in assay [1], in assay [2], in assay [3], in assay [6], in assay [7] and in assay [8] was “inactive” in each case. The Potency result in [9], in assay [17], in assay [10], in assay [11], in [12] and in assay [13] was “inactive” throughout. For the same compound, the Potency entry in assay [14], in assay [15] and in [16] was “inactive” each time. For the same compound, the call in assay [4] was inactive. In [18], the max response is 5.09% (inactive) and 8.04% (inactive).
For `CCCCCCCCCCCOC(=O)c1ccccc1C(=O)OCCCCCCCCCCC`, the Potency result in assay [1], in assay [2], in assay [3], in assay [5], in assay [6] and in assay [7] was “inactive” in each case. The Potency result in assay [8], in assay [9], in [17], in assay [10], in assay [11] and in assay [12] was “inactive” each time. In addition, the Potency result in assay [13], in [14], in assay [15] and in assay [16] was “inactive” in each case. The compound was called inactive in [4]. In assay [18], the max response was 1.36% (inactive) and 2.6% (inactive).
In the case of `Nc1cccnc1`, the Potency result in [1], in assay [2], in assay [3], in assay [5], in assay [6] and in [7] was “inactive” throughout. Moreover, the Potency entry in assay [8], in [9], in [17], in [10], in assay [11] and in assay [12] was “inactive” in each case. In addition, the Potency result in [13], in assay [14], in [15] and in [16] was “inactive” throughout. Further, in assay [4], the compound was called inactive.
`CC(C)c1ccc(CO)cc1`: the Potency entry in assay [1], in assay [2], in assay [3], in assay [19], in [6] and in assay [7] was “inactive” throughout. The Potency entry in [8], in assay [9], in [17], in [10], in assay [11] and in assay [12] was “inactive” each time. Also, the Potency result in assay [13], in assay [14], in assay [15] and in assay [16] was “inactive” each time. The compound was classed as inactive in assay [4]. Also, in [20], the activity change, positive = activation was 2.78% (inactive) and -0.788% (inactive). Moreover, the max response in assay [18] is 0.21% (inactive) and 0.88% (inactive).
Consider `Oc1cc(Cl)c(Cl)cc1Cl`, for which the Potency result in assay [1], in assay [2], in [3], in assay [6], in assay [7] and in assay [8] was “inactive” throughout. Besides, the Potency result in [9], in assay [17], in [10], in assay [11], in assay [12] and in [13] was “inactive” throughout. Moreover, the Potency entry in [14], in assay [15] and in [16] was “inactive” each time. The compound was classed as inactive in assay [4]. Moreover, the Potency in assay [5] is 100 µM (active) and inactive. In addition, in assay [18], the max response is -18.2% (inactive) and -12.4% (inactive).
